The entries come from a sample that favours hits as a whole.
STK33 inh – STK33 kinase inhibitors, primary screen, biochemical, luminescence, ADP-Glo, MBP substrate; inhibition, % at 12.5 µM; 27,000 compounds, 0.44% hits; AID 2322, 2010; Serine/threonine-protein kinase 33 (Homo sapiens), Q9BYT3; in the data active means inhibition above about 20%; inconclusive means no clear call, values can overlap the other calls
Target sequence (Q9BYT3 whole entry, looked up): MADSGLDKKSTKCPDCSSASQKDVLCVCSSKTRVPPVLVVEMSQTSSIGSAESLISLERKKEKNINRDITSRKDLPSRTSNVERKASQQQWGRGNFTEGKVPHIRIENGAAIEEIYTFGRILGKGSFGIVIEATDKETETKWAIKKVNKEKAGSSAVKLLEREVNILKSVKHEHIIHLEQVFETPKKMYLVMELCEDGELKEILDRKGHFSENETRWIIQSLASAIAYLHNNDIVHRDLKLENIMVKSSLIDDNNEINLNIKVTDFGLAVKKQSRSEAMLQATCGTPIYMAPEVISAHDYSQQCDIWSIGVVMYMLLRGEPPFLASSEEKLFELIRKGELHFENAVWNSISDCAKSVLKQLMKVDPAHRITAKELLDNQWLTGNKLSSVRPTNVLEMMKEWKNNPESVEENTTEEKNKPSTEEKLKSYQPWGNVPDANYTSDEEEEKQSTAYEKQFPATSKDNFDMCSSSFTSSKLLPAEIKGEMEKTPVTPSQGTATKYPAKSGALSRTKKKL
PD-1 reverse act – activators reversing PD-1 mediated T-cell inhibition, primary screen, luminescence, primary human CD4 T cells, PD-L1 beads; CellTiter-Glo 96 h; activation, % (no concentration beside the values); 29,000 tested, under 10 active; AID 2316, 2010; call rule not given here;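 further: 0% = median vehicle wells and 100% = positive control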
NOMO-1 viab – NOMO-1 AML cell viability reduction, primary screen, STK33 inhibitor project, CellTiter-Glo luminescence. inhibition, % (test concentration not listed). AID 2330, 2010. 37,000 compounds, 7.5% hits. NOMO-1 AML viability, 72 h; in the data active means inhibition above about 80%; inconclusive means no clear call, values can overlap the other calls
An asterisk follows results filed as active; ? = inconclusive; / = no result given.

SMILES	STK33 inh	PD-1 reverse act	NOMO-1 viab
Cc1cc(O)c(Cc2c(O)cc(C)oc2=O)c(=O)o1	-1	3	1
C[C@@H]1CCCCO[C@H](CN(C)C(=O)Nc2ccc(C(F)(F)F)cc2)[C@@H](C)CN([C@H](C)CO)C(=O)c2cc(NS(=O)(=O)c3ccc(F)cc3)ccc2O1	-2	/	65
C[C@@H]1CN([C@@H](C)CO)C(=O)c2cc(NC(=O)Nc3ccc(F)cc3)ccc2O[C@H]1CN(C)Cc1ccc(-c2ccccc2)cc1	/	/	128*
C[C@@H]1CN([C@H](C)CO)C(=O)c2cc(NC(=O)CCC(F)(F)F)ccc2O[C@H]1CN(C)Cc1ccc(Oc2ccccc2)cc1	/	/	85*
C=C1C(=O)O[C@@H]2C[C@H](C)[C@@]3(O)C[C@H](O)[C@@](C)(C[C@@H](OC(=O)C(C)C)[C@@H]12)O3	0	-14	119*
COc1ccc(S(=O)(=O)Nc2ccc3c(c2)C(=O)N([C@H](C)CO)C[C@H](C)[C@@H](CN(C)Cc2ccc(Cl)c(Cl)c2)OCCCC[C@@H](C)O3)cc1	4	/	125*
C[C@@H]1CN([C@@H](C)CO)C(=O)c2cc(NC(=O)Cc3cn(C)c4ccccc34)ccc2O[C@@H]1CN(C)C(=O)Nc1cccc2ccccc12	/	-2	125*
NCCCCCCNC(=O)[C@@H]1C[C@@H]2C(=O)NCC(=O)N2[C@@H]1c1cccc(OCCO)c1	-3	/	/
CCOC(=O)c1cc(C#N)c(N2CCN(C(=O)c3snnc3C)CC2)nc1C(F)(F)F	/	-1	22
C[C@@H]1CN([C@H](C)CO)C(=O)c2cc(NC(=O)Nc3ccc(C(F)(F)F)cc3)ccc2O[C@@H]1CN(C)C(=O)Nc1ccc(F)cc1	/	-4	84*
Cc1ccc(OCC(=O)Nc2cc(Cl)ccc2N2CCOCC2)c(C)c1	0	-2	44
O=C1c2ccccc2C(=O)N1CSc1nc2ccccc2s1	/	-1	40
C=CCc1c(C)nc(OCC(=O)OCC)c(C#N)c1C	1	2	12
CC1CCCC2=CC(OC2=O)C(C)(C)CCC1=O (centres undefined)	7	/	/
Cn1c(SCc2ccc(C(F)(F)F)cc2)nnc1-c1ccc(OCC(F)(F)F)nc1	/	0	28
COc1ccc(/C=C/C(=O)NC(C)(C)C)cc1	/	0	-6
COc1ccccc1NC(=O)C1CCCN(S(=O)(=O)c2cc(Cl)ccc2Cl)C1 (centres undefined)	-1	/	11
CC[n+]1c(C=C2C=C(C)CC(C)(C)C2)oc2ccccc21	/	-4	115*
C[C@@H]1CN([C@@H](C)CO)C(=O)c2cc(NC(=O)Nc3ccc(C(F)(F)F)cc3)ccc2O[C@H]1CN(C)C(=O)Nc1ccc(C(F)(F)F)cc1	0	-7	105*
COc1cccc2cc(-c3nnc(SCC(=O)Nc4cccc(Br)c4)n3C)oc12	7	-14	107*
C[C@H](CO)N1C[C@H](C)[C@H](CN(C)C(=O)NC2CCCCC2)Oc2ccc(NC(=O)Nc3ccc(C(F)(F)F)cc3)cc2C1=O	0	-4	63
C1=CN(c2ccccc2)C(C=NCc2ccccc2)=CS1	/	1	69
Cc1cc(C)n(Cc2ccccc2)c(=O)c1C#N	/	0	-12
Cc1ccc(S(C)(=O)=O)cc1	/	0	5
Cn1c(SCC(=O)Nc2ccccc2F)nnc1-c1ccccc1	0	0	-11
SMILES	STK33 inh	PD-1 reverse act	NOMO-1 viab
Cc1cc(C)c2c(N)c(C(=O)c3cccs3)sc2n1	/	0	8
Cc1cc(NC(=O)CN(c2ccc(Cl)c(C(F)(F)F)c2)S(C)(=O)=O)ccc1Br	-1	-11	103*
CSc1sc(C(=O)NN)cc1S(=O)(=O)C(C)C	/	0	50
NC(=O)CSc1nc2sc3c(c2c(=O)n1Cc1ccccc1)CCCC3	0	/	19
CS(=O)(=O)N(CC(=O)Nc1ccc(Br)cc1F)c1ccc(Cl)c(Cl)c1	-1	-1	37
CC(C)(C)c1ccc(C(=O)Nc2cccc(NC(=O)COc3ccccc3Cl)c2)cc1	4	/	/
C=C1C(=O)OC2CC1C(OC(C)=O)C/C(C)=C\CC/C(C)=C\CC[C@]2(C)O (some centres undefined)	2	/	111*
Cc1ccc(S(=O)(=O)Nc2ccc3c(c2)CC(=O)N([C@H](C)CO)C[C@@H](C)[C@@H](CN(C)Cc2ccc(Oc4ccccc4)cc2)O3)cc1	6	-1	115*
CCOC(=O)c1sc(NC(=O)CSc2nc3c(c(C(F)(F)F)n2)CCCC3)c(C#N)c1C	0	-4	33
C[C@H]1CN([C@@H](C)CO)C(=O)c2cc(NC(=O)Nc3ccc(C(F)(F)F)cc3)ccc2O[C@@H]1CN(C)Cc1ccc(C(=O)O)cc1	-1	1	-23
C[C@H]1CN([C@@H](C)CO)C(=O)c2cccc(NC(=O)C3CCCCC3)c2O[C@@H]1CN(C)Cc1ccc(Oc2ccccc2)cc1	/	/	86*
Oc1cc(O)cc(/C=C/c2ccc(O)c(O)c2)c1	74*	/	113*
CC(Oc1ccc(Br)cc1)C(=O)NCCN1CCOCC1 (centres undefined)	-1	/	-3
CCC(=O)O[C@@H]1CC(=O)O[C@H](C)C/C=C\C=C\[C@@H](O)[C@H](C)C[C@H](CC=O)[C@H](OC2O[C@H](C)[C@@H](O[C@H]3C[C@@](C)(O)[C@@H](OC(=O)CC)[C@H](C)O3)[C@H](N(C)C)[C@H]2O)[C@H]1OC (some centres undefined)	-1	3	-8
C[C@H]1CN([C@@H](C)CO)C(=O)c2cccc(NC(=O)Nc3ccc4c(c3)OCO4)c2O[C@H]1CN(C)Cc1ccc2c(c1)OCO2	/	1	28
CCOc1ccc(S(=O)(=O)NCc2ccccc2)cc1-c1nc2c(C(C)(C)C)nn(C)c2c(=O)[nH]1	/	-2	127*
COc1ccc(-c2cc(SCCN3CCOCC3)c(C#N)c(-c3ccccc3)n2)cc1	/	-1	29
C[C@H]1CN([C@@H](C)CO)C(=O)Cc2cc(N(C)C)ccc2O[C@H]1CN(C)Cc1ccc(Cl)c(Cl)c1	0	-2	-1
CCOc1ccc(-c2nc3ccc(-c4nc5ccc(N6CCN(C)CC6)cc5[nH]4)cc3[nH]2)cc1	-1	/	116*
COC(=O)c1sc(NC(=S)Nc2ccc(Cl)cn2)c(C(=O)OC)c1C	-2	/	/
Cn1c(SCC(=O)Nc2ccccc2Cl)nnc1-c1cccnc1	10	1	-4
C[C@H]1CN([C@@H](C)CO)C(=O)Cc2cc(NC(=O)Nc3ccccc3)ccc2O[C@@H]1CN(C)S(=O)(=O)c1ccc(Cl)cc1	1	-1	20
